These results are taken from PubChem BioAssay (NCI).

What all share (assay): NCI-60 one-dose screen, 48 h (100 = growth as untreated, 0 = no growth, -100 = all killed)
One test deals with T-47D breast. The note with it: 10 µM unless noted.
The next test concerns BT-549 breast. Particulars: 10 µM unless noted.
A further test deals with MDA-MB-435 melanoma. The note with it: 10 µM unless noted.
A further test has as its system SW-620 colon. The note with it: 10 µM unless noted.
In another test the test system is MCF7 breast. The note with it: 10 µM unless noted.
Another test has as its system HCT-116 colon. The note with it: 10 µM unless noted.
The subject of another test is HCC-2998 colon. Particulars: 10 µM.
Another test relates to KM12 colon. Particulars: 10 µM unless noted.

Structures are written as SMILES. About 83,000 compounds went through this panel and 20% of them were active in at least one assay; those are over-represented in the sample as a whole.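 Negative percent growth values reflect cell death: -40 means 40% of the cells present at the start died, and -100 means all died.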 Values without a mark were called inactive. Active and inactive are the calls of the source. The calls were made as follows: active = growth percent below 10; inactive = the rest.

For the compound `CCN1CCN(Cc2ccc(-c3cc4c(N[C@H](C)c5ccccc5)ncnc4[nH]3)cc2)CC1`, the growth was 29% in the test on T-47D breast; 79.2% in the test with BT-549 breast; 37% with MDA-MB-435 melanoma; 13.1% in the test with SW-620 colon; 48.6% in the test on MCF7 breast; 19.7% in the test on HCT-116 colon. For the same compound, the figures for the growth with HCC-2998 colon and in the test with KM12 colon were 14.3% and 31.2%, respectively.
`CCCCCCCCCCCC[n+]1ccccc1`: the growth in the test on T-47D breast was 4.67% (active); with BT-549 breast, -37.4% (active); in the test with MDA-MB-435 melanoma, -16.5% (active); in the test with SW-620 colon it was 10.7%; in the test on MCF7 breast, 5.23% (active); in the test on HCT-116 colon, 6.26% (active). Also, the growth in the test on HCC-2998 colon is 9.96% (active); in the test with KM12 colon it was -48.1% (active).
As for `COc1ccc2nc3cc(Cl)ccc3c(Nc3ccc(N(C)C)cc3)c2c1`, the growth is 86.3% with T-47D breast; 72.1% in the test with BT-549 breast; 99.9% in the test with MDA-MB-435 melanoma; 95.1% in the test on SW-620 colon; 83.5% in the test with MCF7 breast; 96.9% in the test on HCT-116 colon. Moreover, the growth in the test with HCC-2998 colon is 91.9%; in the test with KM12 colon, 83.1%.
On to `COCc1c(-c2ccc(NC(=O)Nc3cc(C(F)(F)F)ccc3F)c(F)c2)c2c(N)ncnn2c1CN1CCOCC1`, for which the growth with T-47D breast is -27% (active); in the test on BT-549 breast, -39.5% (active); in the test with MDA-MB-435 melanoma, -68.8% (active); in the test with SW-620 colon it was -0.244% (active); in the test on MCF7 breast it was -22.9% (active); with HCT-116 colon, -1.82% (active). Besides, the growth was -52.1% (active) in the test on HCC-2998 colon and -37.2% (active) in the test with KM12 colon.
For the compound `CCOC(=O)C1=C(C)N=C2Sc3cccc(OC)c3N2[C@H]1c1ccccn1`, the growth with T-47D breast is 96.5%; in the test on BT-549 breast, 101%; in the test with MDA-MB-435 melanoma, 110%; in the test on SW-620 colon, 102%; with MCF7 breast it was 97%; in the test with HCT-116 colon it was 94.9%. In addition, the figures for the growth in the test with HCC-2998 colon and in the test on KM12 colon were 93.2% and 96.6%, respectively.
`Clc1ccc(C(Cn2ccnc2)OCc2ccsc2Cl)c(Cl)c1` (stereo not drawn): the growth in the test on T-47D breast is 43.5%; with BT-549 breast, 40%; in the test with MDA-MB-435 melanoma it was -0.595% (active); in the test with SW-620 colon, 45.1%; in the test on MCF7 breast, 43.7%; in the test with HCT-116 colon, 26.3%. Also, the growth with HCC-2998 colon is 53.8%; with KM12 colon it was 24.6%.
As to `CCN1/C(=C/C=C/c2n(-c3ccccc3)c3ccc(-c4nc5ccccc5s4)cc3[n+]2CC)N(c2ccccc2)c2ccc(-c3nc4ccccc4s3)cc21`, the growth in the test with T-47D breast is 5.56% (active); in the test on BT-549 breast, -5.34% (active); in the test on MDA-MB-435 melanoma, -41.1% (active); in the test on SW-620 colon, 16.7%; in the test with MCF7 breast, 11.2%; in the test with HCT-116 colon, 10.8%. Moreover, the results for the growth in the test with HCC-2998 colon and in the test with KM12 colon were 33.3% and 10.6%, respectively.
As for `C=CC(=O)N1CCC(Oc2cc3c(Nc4ccc(Cl)c(Cl)c4F)ncnc3cc2OC)CC1`, the growth in the test on T-47D breast was -4.87% (active); with BT-549 breast, 8.14% (active); with MDA-MB-435 melanoma, -34.7% (active); with SW-620 colon, 32.8%; in the test on MCF7 breast it was 26.8%; in the test with HCT-116 colon, 21.8%. The growth in the test on HCC-2998 colon was 67.1%; in the test on KM12 colon, 30.6%.
On to `Cc1cc(Nc2ncnc3ccc(NC4=NC(C)(C)CO4)cc23)ccc1Oc1ccn2ncnc2c1`, for which the growth is 32.3% in the test with T-47D breast; 42.4% in the test with BT-549 breast; 43.9% in the test with MDA-MB-435 melanoma; 18.2% with SW-620 colon; 21.4% in the test with MCF7 breast; 16.1% in the test on HCT-116 colon. The growth in the test with HCC-2998 colon is 18.9%; in the test on KM12 colon it was 21.3%.
Consider `CN[C@@H]1C[C@H]2O[C@@](C)([C@@H]1OC)n1c3ccccc3c3c4c(c5c6ccccc6n2c5c31)C(=O)N[C@H]4O`, for which the growth with T-47D breast was -49.2% (active); in the test on BT-549 breast, -88.5% (active); with MDA-MB-435 melanoma, -79.4% (active); in the test with SW-620 colon, -6.96% (active); in the test with MCF7 breast it was -46.8% (active); in the test with HCT-116 colon it was -49.3% (active). For the same compound, the figures for the growth in the test on HCC-2998 colon and in the test on KM12 colon were -74.5% (active) and -59.8% (active), respectively.
With `CN(C)CCOC(=O)Nc1nc2ccc(Sc3ccccc3)cc2[nH]1`, the growth is 22.6% in the test on T-47D breast; 48.4% in the test with BT-549 breast; -54.2% (active) in the test with MDA-MB-435 melanoma; 23% with SW-620 colon; 22.7% in the test on MCF7 breast; 30.9% with HCT-116 colon. For the same compound, the figures for the growth in the test with HCC-2998 colon and in the test with KM12 colon were 61.3% and 20.8%, respectively.
For `O=C(Cn1ccc2ccccc21)Nc1ccc(-c2nc3ccccc3s2)cc1`, the growth in the test with T-47D breast is 90.6%; in the test with BT-549 breast it was 105%; with MDA-MB-435 melanoma it was 104%; in the test with SW-620 colon, 106%; with MCF7 breast, 38.2%; with HCT-116 colon, 102%. Besides, the growth in the test on HCC-2998 colon is 103%; in the test on KM12 colon it was 106%.
With `Cc1ccccc1Nc1nc2nonc2nc1Nc1cccc(C)c1C`, the growth in the test with T-47D breast was 16.2%; in the test with BT-549 breast it was 51.7%; in the test on MDA-MB-435 melanoma, 55.7%; in the test on SW-620 colon it was 77%; in the test on MCF7 breast, 43.3%; with HCT-116 colon it was 43%. Further, the growth is 67.5% in the test on HCC-2998 colon and 53.8% with KM12 colon.
For the compound `C#Cc1cccc(Nc2ncnc3cc(OC)c(OCCCCCCC(=O)NO)cc23)c1`, the growth was -24.4% (active) in the test on T-47D breast; -7.81% (active) in the test on BT-549 breast; -28.1% (active) in the test on MDA-MB-435 melanoma; -22.6% (active) with SW-620 colon; 8.28% (active) with MCF7 breast; -27.4% (active) with HCT-116 colon. In addition, the results for the growth with HCC-2998 colon and with KM12 colon were -53.5% (active) and 5.62% (active), respectively.
Regarding `CCN1CCN(c2nc(C)cc(N(CCCNc3ccnc4cc(Cl)ccc34)Cc3ccc4c(c3)OCO4)n2)CC1`, the growth in the test on T-47D breast was -60.9% (active); in the test on BT-549 breast, -53.1% (active); in the test with MDA-MB-435 melanoma it was -86.8% (active); in the test with SW-620 colon, -32.3% (active); in the test with MCF7 breast it was 7.69% (active); in the test on HCT-116 colon it was -9.36% (active). Further, the growth was -40.3% (active) in the test on HCC-2998 colon and 23.7% with KM12 colon.
For `CCc1nc2cc(/C=C/C(=O)NO)ccc2c(=O)n1CCc1ccc(OC)cc1`, the growth with T-47D breast is -2.1% (active); with BT-549 breast, 55.1%; in the test with MDA-MB-435 melanoma, 7.73% (active); in the test on SW-620 colon, 5.44% (active); with MCF7 breast it was 10.5%; with HCT-116 colon it was 1.28% (active). The growth in the test on HCC-2998 colon is 48%; with KM12 colon, 23.7%.
